# Compound activity from PubChem BioAssay.
# Only some compounds are listed: those with a hit (about 2.5% of all), similar ones and a draw of the others.
# GC-A act – GC-A (human) enzyme activation; P16066; HEK293 GC-A cells, cGMP TR-FRET, EC30 ANP; 0% at EC30 ANP, 100% saturating ANP; activation, % at 10 µM; 370,000 tested, 0.14% active; AID 1671463; in the data active = activation above about 40%
# DYRK1A inh – blocks rat Dyrk1A kinase activity. AID 504441. ADP-Glo luminescence, NFATc1 peptide. inhibition, % at 12.5 µM. Q63470. 310,000 tested, 0.43% active; in the data active = inhibition above about 50%;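 note: plate controls were vehicle with enzyme for no effect and no enzyme for full effect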
# HSF1 activator – increases HSF-1 driven luciferase reporter signal; NIH3T3-HGL HSF-1 luciferase reporter, MG132, 8 h; 100% = twice DMSO control signal; activation, % at 9 µM; 300,000 tested, 1.7% active;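 active = mean replicate activation of at least 50% with a set share of replicates each reaching 50%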;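 note: 0% = median of the neutral control wells and 100% = twice that signal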
# HSF1 inh – HSF1 inhibition | 300,000 tested, 0.77% active | NIH3T3-HGL HSE-luciferase, MG132-induced, luminescence 8 h; hits give low values | AID 2098 | activity change, negative = inhibition, % at 7.5 µM (by protocol);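 active = more than half of replicate wells show activity change below -50%, luminescence cut by over half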;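 note: luciferase reports HSF-1 transcriptional activity via heat shock element; 0% = median of DMSO wells and -100% = zero luminescence signal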
# NPR2 activator – GC-B (human) receptor activation; activation, % at 10 µM; 370,000 tested, 0.11% active; P20594; HEK293-GC-B cells, CNP EC30, cGMP TR-FRET; 0% at EC30 CNP, 100% saturating CNP; AID 1920062;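 active = activation at 10 µM reaching about 35% in either raw or pattern-adjusted values, limit read from the data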
# aDG glyco up – alpha-DG glycosylation activation | Pro5-aDG cells, alpha-DG glycosylation AlphaScreen (IIH6); 0% Pro5, 100% B10-LARGE cell signal | activation, % at 10 µM | 360,000 tested, 0.22% active | AID 624168;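 active = activation of at least 8% versus controls, or a plate z-score of at least 8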;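 note: Pro5 are CHO cells carrying HIG-tagged alpha-DG that lacks glycosylation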
# An asterisk follows results filed as active; . = no result shown.
SMILES,GC-A act,DYRK1A inh,HSF1 activator,HSF1 inh,NPR2 activator,aDG glyco up
COc1ccc(NC(=O)CSc2[nH]c(=O)cc(C)c2C#N)cc1OC,2,-1,1,-4,0,0
CC(=O)c1ccc(Cc2ccccc2)cc1,10,7,9,-1,2,0
COc1cccc(NC(=O)CNC(=O)[C@@H]2Cc3ccccc3CN2C(=O)OC(C)(C)C)c1,-3,0,1,3,0,0
Cn1c(N/N=C/c2c[nH]c3ccccc23)nc2ccccc21,-7,5,61*,36,-8,4
O=C(NCC1CCCO1)c1ccc(-c2ccccc2Cl)o1 (stereo unspecified),-1,12,59*,41,-6,1
Cc1cccc(NC(=O)C(=O)NCCCc2ccccc2)c1,6,.,83*,37,1,.
O=C(N=Nc1c(O)[nH]c2ccccc12)c1cc(NS(=O)(=O)c2cccs2)cc(NS(=O)(=O)c2cccs2)c1,0,-4,-12,3,5,0
CCCCC(CC)C(=O)Oc1ccc(O)c(C(C)(C)C)c1 (stereo unspecified),-7,-6,-5,-1,4,1
CC(C)CCNC(=O)c1ccc2c(SCC(=O)O)c3c(nc2c1)CCC3,1,1,-89,-86*,1,0
O=C1/C(=C/c2cccs2)Cc2ccccc21,5,5,6,-2,-5,0
CS(=O)(=O)c1ccccc1-c1nnc(NC(=O)CCS(=O)(=O)c2ccc(Cl)cc2)o1,4,-12,0,0,6,0
N#C/C(=C\c1ccccn1)c1nc2ccccc2s1,-16,0,83*,77,-9,0
CC1(C)Cc2ccccc2C2=NNC(=O)C2=N1,2,32,42,25,1,9.0*
Cc1nn(-c2ccccc2)c(C)c1/C=N/NC(=O)CSc1nnc(SCc2ccc(Cl)cc2)s1,-7,-6,68*,37,0,0
O=C(NCc1cc(C(F)(F)F)ccc1Cl)c1cccc2c1C(=O)c1ccc(Cl)cc1S2(=O)=O,-1,.,.,.,2,.
CCn1c(C)nc2cc(C(=O)NNC(=S)Nc3ccccc3)ccc21,-1,0,-68,-67*,-3,0
Cc1ccc(NC(=O)c2ccccc2N(C)S(=O)(=O)c2ccccc2)c(C)c1,-3,4,65*,30,4,0
c1coc(CNc2c3c(nc4ncnn24)CCCC3)c1,11,34,-8,2,10,1
CN(C)c1ccc(S(=O)(=O)N2CCCCC2)cc1NC(=O)CN1C(=O)NC(C)(c2ccccc2)C1=O (stereo unspecified),3,-4,-1,-4,3,0
COC(=O)/C(=C\Nc1ccccc1N)c1ncc(C(F)(F)F)cc1Cl,0,0,138*,87,-3,0
O=C1CC(c2ccc(O)c(O)c2)Oc2cc(O)cc(O)c21 (stereo unspecified),4,47,15,9,-11,0
Cc1nc(N2CCN(C)CC2)c2sc(=S)n(-c3ccccc3)c2n1,-2,7,13,7,-10,0
CC(C)CN(C(=O)c1cccs1)C1CCS(=O)(=O)C1 (stereo unspecified),3,-2,62*,19,-1,0
COCC(C)NC(=O)CCS(=O)(=O)c1nc(-c2ccc(OC)cc2)cc(C(F)(F)F)n1 (stereo unspecified),21,-5,238*,179,-4,0
CCOc1ccc(N=Cc2ccc(N(C)C)cc2)c(O)c1,.,.,.,.,.,4
SMILES,GC-A act,DYRK1A inh,HSF1 activator,HSF1 inh,NPR2 activator,aDG glyco up
Cc1cccc(NC(=O)COc2ccc(Br)cc2/C=N/O)c1,-8,4,107*,65,-13,0
CC(=O)Oc1ccc(Cl)cc1/C=C/c1ccc2ccccc2n1,19,2,60*,46,-11,0
COc1ccc(-c2[nH]ncc2N=Nc2ccccc2)cc1,2,14,30,15,12,0
Fc1ccccc1CSc1nc2ccccc2[nH]1,2,5,71*,33,-3,2
Cc1ccc(NC(=O)COC(=O)c2cccc(OC(F)F)c2)cc1S(=O)(=O)N1CCCCC1,-1,.,.,.,-2,0
Cc1ccccc1S(=O)(=O)Nc1nc2ccccc2nc1N1CCc2ccccc2C1,0,-1,71*,42,-4,0
Cc1sc2ncnc(NCC(c3ccccc3)N(C)C)c2c1C (stereo unspecified),-17,14,-9,-12,-10,0
COC(=O)N1C[C@@H]2Oc3nccnc3O[C@@H]2C[C@@H]1c1ccccc1Br,4,.,.,.,5,.
COc1cc(O)c(C(=O)/C=C/c2ccccc2)c(OC)c1,-5,9,107*,125,-5,0
Cc1ccc(C(=O)N/C(=C\c2ccc(Br)cc2)c2nc(=S)[nH][nH]2)cc1,.,4,-75,-69*,.,0
Nc1ccc(O)c(-c2nc3ccccc3s2)c1,-8,1,10,-1,3,0
CCS(=O)(=O)NC(C)C(c1cccs1)N1CCN(C)CC1 (stereo unspecified),0,-1,-3,-2,6,0
S=C(Nc1ccccc1)N(Cc1ccccc1)Cc1ccncc1,-9,1,13,17,-3,0
Cn1c(SCC(=O)N2c3ccccc3Sc3ccc(Cl)cc32)nnc1-c1ccco1,-32,-9,.,.,-13,0
Cc1ccc2c(CN3CC(C)CC(C)C3)cc(=O)oc2c1C (stereo unspecified),4,17,11,4,1,0
C#CC[N+]1(CC#Cc2ccccc2)CCCCC1,2,4,82*,49,3,0
O=C(NC(=S)Nc1ccc(N2CCCCC2)c(Cl)c1)c1ccc2c(c1)OCCO2,2,-5,-64,-60*,2,0
Cc1cc(=O)oc(C)c1C(=O)NCc1ccccc1,-3,-4,-10,-7,4,2
CCOC(=O)C1CCCN(S(=O)(=O)c2cc3c(cc2Br)CCN3C(=O)CC)C1 (stereo unspecified),-1,.,.,.,-2,.
COc1cc(OC)cc(C2=NC3(CCC(C)CC3)NC2=S)c1 (stereo unspecified),3,21,8,0,4,0
Cc1nc(CNS(=O)(=O)c2ccc3c(c2)CCCC3)cs1,0,-5,-19,-6,3,0
COc1cc(/C=N/NC(=O)CC2(C)OCCCO2)ccc1OCc1ccc(Cl)cc1Cl,3,.,68*,40,2,0
COc1cc(C=CC(=O)c2cc(OC)c(OC)c(OC)c2)cc(OC)c1OC,1,.,.,.,1,1
CSCCC(NS(=O)(=O)c1cccc(C(F)(F)F)c1)C(=O)N(C)CCOc1ccc(Cl)cc1 (stereo unspecified),-7,-4,65*,34,-8,0
